# Hits are enriched below; roughly 1.7% of the tested compounds scored in any of these assays.
# IDH1 R132H inh – qHTS for Inhibitors of mutant isocitrate dehydrogenase 1 (IDH1): qHTS. Isocitrate dehydrogenase [NADP] cytoplasmic (Homo sapiens), O75874. IDH1-R132H enzyme, NADPH consumption, diaphorase/resazurin fluorescence. Potency, µM (titrated, usually from 76.6 µM), for the others: top-dose activity change, negative = inhibition, most hits filed as inhibitors. hit rate 0.093% among 390,000; further: on the % scale 0 is the no-effect control and ±100 the full control effect; nearly all actives have a fitted effect of over 65% in size
# Target sequence (O75874 whole entry R132H, stated change not applied): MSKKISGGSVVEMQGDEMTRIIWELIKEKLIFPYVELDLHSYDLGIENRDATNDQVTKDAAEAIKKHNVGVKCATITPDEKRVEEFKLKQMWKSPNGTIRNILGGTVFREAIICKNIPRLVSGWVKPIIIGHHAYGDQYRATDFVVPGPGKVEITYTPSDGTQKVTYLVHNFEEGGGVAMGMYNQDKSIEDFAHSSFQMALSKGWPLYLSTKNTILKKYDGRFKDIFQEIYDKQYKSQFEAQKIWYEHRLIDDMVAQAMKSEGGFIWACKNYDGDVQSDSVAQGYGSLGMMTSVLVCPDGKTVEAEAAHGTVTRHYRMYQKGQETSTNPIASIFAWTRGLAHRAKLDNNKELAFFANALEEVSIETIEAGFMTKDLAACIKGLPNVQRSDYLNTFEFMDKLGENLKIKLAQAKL
#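 IDH1-R132H (0.5 ug/mL) preincubated 30 min with compound, then NADPH (0.016 mM) and alpha-KG (2 mM) added; 80 min at RT, pH 7.5. Remaining NADPH coupled via diaphorase/resazurin to fluorescence (540/590 nm); concentration-response curves normalized to no-enzyme control.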
# Apoferritin bind – qHTS Assay for Identification of Novel General Anesthetics | hit rate 0.074% among 350,000 | Potency, µM (doses to about 77.5 µM), without a hit: at the top dose activity change, negative = displacement, most hits filed as inhibitors | apoferritin/1-aminoanthracene competitive binding, fluorescence | AID 485281, 2010 | Ferritin light chain (Equus caballus), P02791; further: on the % scale 0 is the no-effect control and ±100 the full control effect; nearly all actives have a fitted effect of over 20% in size
# Target sequence (P02791 2-175 limits assumed): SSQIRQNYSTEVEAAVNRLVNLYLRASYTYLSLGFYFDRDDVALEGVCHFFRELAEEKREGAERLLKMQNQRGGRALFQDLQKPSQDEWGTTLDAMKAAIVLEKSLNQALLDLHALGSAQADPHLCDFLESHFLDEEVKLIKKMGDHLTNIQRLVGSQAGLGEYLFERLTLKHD
#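 Horse-spleen apoferritin (10 uM) in 50% saturated 1-aminoanthracene in PBS was incubated 10 min at room temperature with compound. Fluorescence (ex 380, em 535 nm) was normalized to free and bound 1-AMA, with concentration-response fitted by a four-parameter Hill equation.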
# TrxR1 substrate – qHTS Assay for Substrates of Mammalian Selenoprotein Thioredoxin Reductase 1 (TrxR1): qHTS; purified TrxR1 substrate turnover, NADPH consumption readout; Potency, µM (titrated, usually from 114 µM), inactives show at the highest dose activity change, negative = substrate turnover; hit rate 0.01% among 390,000; AID 588456, 2011; further: on the % scale 0 is the no-effect control and ±100 the full control effect; nearly all actives have a fitted effect of over 50% in size
#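 Rat TrxR1, dispensed at 90 nM, was prereduced with 400 uM NADPH (final) for 5 min at ~22 deg C, then incubated with compound 15 min before 400 uM selenite. A first-read NADPH fluorescence drop versus no-compound background flagged substrates.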
# 12-LOX inh – Primary qHTS assay for inhibitors of human arachidonate 12S-lipoxygenase (ALOX12): Round 2; Potency, µM (series often up to 108 µM), for inactives: at the highest dose activity change, negative = inhibition, actives largely listed as inhibitors; Polyunsaturated fatty acid lipoxygenase ALOX12 (Homo sapiens), P18054; AID 1671190, 2021; purified 12hLO, xylenol orange hydroperoxide absorbance; hit rate 1.1% among 580,000; further: on the % scale 0 is the no-effect control and ±100 the full control effect
#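 Purified human 12hLO at 150 nM in 25 mM Hepes, 0.01% Triton X-100, pH 7.0, preincubated 15 min at room temperature with compound. Reaction started with 40 uM arachidonic acid, 30 min at room temperature. Hydroperoxide measured by Fe-xylenol orange, 573/405 nm absorbance ratio.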
# GRP78 ERSR act – qHTS for Inducers of the Endoplasmic Reticulum Stress Response (ERSR) in Human Glioma: qHTS; Potency, µM, without a hit: top-dose activation, actives largely listed as activators; U87-MG GRP78 promoter luciferase reporter, 16 h; hit rate 0.02% among 420,000; further: series mostly up to about 76 µM; % of control where 0% means no effect; nearly all actives have a fitted effect of over 35% in size
#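 ERSR induction read as luciferase luminescence (Bright-Glo, 10 min at room temperature) in stably transfected human U87-MG glioma cells exposed to compounds for 16 h, using GRP78 as sensor.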
# TrxR1 inh – qHTS Assay for Inhibitors of Mammalian Selenoprotein Thioredoxin Reductase 1 (TrxR1): qHTS. hit rate 1% among 390,000. Potency, µM (top dose mostly 114 µM), for the others: top-dose activity change, negative = inhibition, usual class: inhibitors. Thioredoxin reductase 1, cytoplasmic (Rattus norvegicus), O89049. recombinant rTrxR1, NADPH fluorescence consumption, selenite substrate; further: on the % scale 0 is the no-effect control and ±100 the full control effect; nearly all actives have a fitted effect of over 65% in size
#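 Rat TrxR1 (90 nM in the dispensed reagent) was pre-reduced with 400 uM NADPH for 5 min at room temperature, then incubated with compound for 15 min. After 400 uM selenite was added, NADPH fluorescence (Ex 340/Em 450 nm) was followed for 8 min.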
# * = called active by the depositor; u = inconclusive; x = no result shown; ! = not active in a repeat; [ ] = another dose, or the depositor's remark. The call rests on the fitted dose curve; in most records, active means well fitted curve in the direction sought with a large enough effect; inconclusive means small, poorly fitted or top-dose-only effect, or another doubt; inactive means no such curve, though single readings can be large; an effect the other way counts as inactive or inconclusive. Potency means the concentration at half of the fitted maximal effect.
SMILES,IDH1 R132H inh,Apoferritin bind,TrxR1 substrate,12-LOX inh,GRP78 ERSR act,TrxR1 inh
COc1ccc(/C=C2\SC(=S)N(C(Cc3ccccc3)C(=O)O)C2=O)cc1 (centres undefined),-9%,u,-2%[57.1 µM],18µM*,1%,7%[57.1 µM]
Cc1cccc(C)c1NC(=S)NC(=O)c1cccc(Cl)c1,x,x,x,32µM*,-1%,x
CCOc1ccc(/C=C/c2nc(C#N)c(Nc3ccc(OCC)cc3)o2)cc1,20%,-3%,-1%,22%,0%,7%
CCOc1ccc(NC(=O)c2nnn3c2COC(c2ccc(Cl)cc2)C3)cc1 (centres undefined),x,x,x,45µM*,x,x
COc1ccc(C(C)=O)cc1COC(=O)c1c(C)noc1C,6%,-13%,-5%,0%,0%,35µM*
COc1ccc2c3c([nH]c2c1)[C@@H](CO)N(Cc1ccccc1)CC31CN(C(=O)Cc2ccccc2)C1,x,x,x,5µM*,x,x
CCNC(=O)NCC12CCCC=C1NC(=O)CC2 (centres undefined),x,x,x,57%,x,x
Cc1ccc(C(=O)CC2(O)C(=O)N(Cc3ccc4c(c3)OCO4)c3ccccc32)cc1 (centres undefined),9%,14µM*,6%[57.1 µM],0%,-4%,20%[57.1 µM]
O=C(NC(=S)Nc1ccc(S(=O)(=O)N2CCCCC2)cc1)c1cccs1,-3%,5%,-6%,u,-3%,u
CCC1CCCCN1C(=O)CSc1nc2ncccc2[nH]1 (centres undefined),5%,-9%,-2%,1%,-3%,50µM*
COc1cc(C2C(C#N)=C(N)N(c3ccc(F)cc3)C3=C2S(=O)(=O)CC3)ccc1O (centres undefined),-1%,-8%,7%,u,-3%,11µM*
CC(C)N1C(=O)C2(CCCCC2)C1C(=O)NCCN1CCCC1 (centres undefined),x,x,x,96%,x,x
COc1ccc(/C=C2\SC(=S)N(CCC(=O)Nc3ccccc3C(=O)O)C2=O)cc1,-6%,-4%,-15%,0%,-10%,-21%
COc1ccc(C(=O)N2CCOC3(CCN(C(=O)C(N)c4ccccc4)CC3)C2)cc1 (centres undefined),x,x,x,-7%[6.33 µM],x,x
O=C(CSc1nc2cc(Cl)ccc2o1)Nc1ccc(N2CCOCC2)cc1,7%,-14%,1%,-18%,1%,20%
O=c1oc(-c2ccccc2)cc(Cl)c1Cl,2%,-3%,14%[57.1 µM],-16%,-13%,5.6µM*
CCc1ccc2nc(N(CCN(C)C)C(=O)c3ccc4ncsc4c3)sc2c1,0%,-14%,5%[57.1 µM],35µM*,-2%,40%
Cc1csc(N/N=C/c2ccc([N+](=O)[O-])cc2)n1,-9%,-16%,-1%,3%,2%,6%
CCCN1C(=O)C(NC(C)=O)c2ccccc21 (centres undefined),0%,-4%,3%[57.1 µM],u,-1%,-7%[57.1 µM]
CCOc1ccccc1NS(=O)(=O)c1ccc(-c2cnc(C)o2)cc1,x,x,x,15%,x,x
O=C(O)Cc1ccccc1C(=O)O,1%,10%,5%,-21%,-4%,13%
O=C1COc2ccc(C(=O)COC(=O)/C=C/c3ccco3)cc2N1,3%,x,-1%,x,-2%,50µM*
CCc1ccc(S(=O)(=O)NC(=S)NC2CCCCC2)cc1,-3%,-7%,5%[57.1 µM],u,-2%,6.3µM*
COc1cccc(C2c3c(-c4ccccc4O)n[nH]c3C(=O)N2Cc2cccnc2)c1 (centres undefined),-16%,-18%,-3%,-3%,-1%,13%
Cc1c(C(c2cc(O)ccc2O)c2c(C)n(C)n(-c3ccccc3)c2=O)c(=O)n(-c2ccccc2)n1C,-6%,x,0%,12%,-3%,71µM*
SMILES,IDH1 R132H inh,Apoferritin bind,TrxR1 substrate,12-LOX inh,GRP78 ERSR act,TrxR1 inh
Cc1cc(OCC(O)CN2CCN(c3cccc(Cl)c3)CC2)ccc1Cl (centres undefined),-9%,54%,-8%,40µM*,-1%,-7%
CC(C)(C)OC(=O)NCCc1nnc(S(=O)(=O)Cc2ccc(Cl)cc2Cl)o1,4%,u,11%[57.1 µM],8%,-17%,0.4µM*
COC(=O)NCC12CC3CC(C1)CC(CNC(=O)OC)(C3)C2,-2%,u,5%,0%,-1%,35µM*
CCC(=O)N1CCN(c2ccc(NC(=S)NC(=O)c3ccc(OC)c([N+](=O)[O-])c3)cc2)CC1,-6%,u,1%,0%,0%,-40%
Cc1ccc(NC(=S)Nc2cccc3cnccc23)cc1,5%,-15%,-1%[57.1 µM],-25%,4%,u
CCC(=O)NCC(c1ccsc1)N(C)C (centres undefined),x,x,x,-3%,x,x
CN(Cc1nccs1)C(=O)C(c1cccc(F)c1)N(C)C (centres undefined),x,x,x,20%,x,x
COc1ccc(C(=O)N2CCCCCNC(=O)[C@H]3C[C@H](C(=O)N4CCc5ccccc5C4)C[C@H]32)cn1,x,x,x,39%,x,x
CCN(CC(=O)NCc1cccs1)C(=O)CCC(=O)c1ccc(C)cc1,2%,x,1%,28µM*,-1%,10%
C=CCOC(=O)Nc1snnc1C,-5%,-5%,10%[57.1 µM],15%,0%,24%[57.1 µM]
CC1CCN(C(=O)Cn2cc(SCc3ccccc3)c3ccccc32)CC1,-13%,4%,4%,-7%,-1%,19%
COc1ccc(O)c(O)c1/C=C1\[C@@H](C)CCC2C(C)(C)CCC[C@]12C (some centres undefined),x,x,x,2.2µM*,x,x
CCCCS(=O)(=O)c1oc(-c2ccc(F)cc2)nc1S(=O)(=O)c1ccccc1,14%,u,-3%,-3%,-11%,1.1µM*
Cn1ccsc1=NC(=O)c1ccc(Cl)c([N+](=O)[O-])c1,5%,11%,2%,0%,-3%,12%
Cc1ccc(S(=O)(=O)N(C(=O)c2ccco2)c2cc3sc(=O)oc3c3ccccc23)cc1,8%,-22%,-8%,28µM*,-2%,-21%
CC(=O)c1c[nH]c(C(=O)NC(c2cccc(F)c2)c2nccn2C)c1 (centres undefined),x,x,x,22µM*,x,x
O=C(NC[C@H]1COCc2nc3ccccc3n21)c1ccc(Cl)cc1,x,x,x,33%[176 µM],x,x
CNC(=O)c1nc(C)n(-c2ccc(Cl)cc2Cl)n1,2%,2%,4%[57.1 µM],-10%,-1%,2%[57.1 µM]
CC(C)c1ccc(Cn2ccc3c4c(N)nc(NC5CC5)nc4ccc32)cc1,x,x,x,22µM*!,-12%,x
COC(=O)c1ccc2nc(-c3ccccc3)c(Cc3ccccc3)n2c1,x,x,x,0%,x,x

# Screening data from PubChem BioAssay.
